# From PubChem BioAssay
# This is a sample that favours compounds with a hit; in the whole collection about 1.7% have one here.
# aDG glyco act – increases alpha dystroglycan glycosylation; Pro5-aDG cells, alpha-DG glycosylation AlphaScreen (IIH6); 0% Pro5, 100% B10-LARGE cell signal; activation, % at 10 µM; 360,000 compounds, 0.22% hits;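 active means activation of at least 8% versus controls, or a plate z-score of at least 8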;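 further: Pro5 are CHO cells carrying HIG-tagged alpha-DG that lacks glycosylation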
# Glyco luc inh – blocks N-linked glycosylation in D54 reporter cells. D54 ERlucT glycosylation luciferase reporter, 24 h; percent of 100 nM tunicamycin response. reporter increase, % at 12.5 µM. 360,000 compounds, 0.23% hits. AID 588692;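 active means mean luciferase reporter signal, scaled so untreated is 0 and the glycosylation-blocking control 100, at or above a set limit in every replicate; inconclusive means mean reaches the limit but not every replicate does; inactive means mean below the limit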;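 further: luciferase carries N-glycosylation sites so blocking glycosylation raises the light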
# ARNT-TACC3 inh – disrupts binding between human ARNT and TACC3 | inhibition, % at 9.99 µM | 390,000 compounds, 0.66% hits | AlphaScreen His-ARNT PAS-B/GST-TACC3 binding, luminescence; TACC3 fragment carries E629A point mutation | AID 623870;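 active means mean inhibition of replicates at least 50% and at least half of replicates each reaching 50%; inconclusive means half or more replicates reach 50% but mean below 50%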
# Vif inh – inhibitors of HIV Vif | HEK293T cells, Vif self-association by quenched fluorescence, imaging, 24 h | inhibition, % at 7.49 µM | 340,000 compounds, 0.35% hits; in the data active means inhibition above about 50%, passing the limit was not always enough; inconclusive means no clear call, values can overlap the other calls; inactive means below about 31%
# Cardio protect – modulators protecting cardiomyocytes from myocardial damage. H9c2 cardiomyocytes, H2O2 injury protection, ATPLite, 2 h. 360,000 compounds, 0.63% hits. protection from H2O2 cell death, % at 20 µM;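 active means compounds giving at least 50% protection of heart cells from peroxide-induced death in the single-dose screen, raw or plate-pattern-corrected value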
# AlphaScreen ctr – AlphaScreen artifact in ARNT/TACC3 counter-screen | shares compounds with ARNT-TACC3 inh | His-ARNT PASB-GST AlphaScreen artifact counter-screen, luminescence | AC50, µM (titrated, usually from 68 µM) | 1,200 compounds, 50% hits | AID 651705;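 active means every separate test run was called active for a drop in luminescence, with AC50 within twice the top valid dose, actives reach about 71 µM in these data; inconclusive means the separate test runs disagree in their calls; inactive means all runs inactive, including signal change in the wrong direction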
# Numbers stand for hits; - = inactive; ? = inconclusive; . = not tested or not shown; ! = not confirmed by another sample.
SMILES,aDG glyco act,Glyco luc inh,ARNT-TACC3 inh,Vif inh,Cardio protect,AlphaScreen ctr
O=C(NCCCn1ccnc1)C(=O)NCC(c1ccco1)N1CCN(c2ccccc2)CC1 (configuration not stated),-,-,45,-,-,-
COc1cccc(S(=O)(=O)Nc2ccc3c(c2)[C@H]2C[C@H](CC(=O)N[C@@H](C)c4ccccc4)O[C@@H](CO)[C@H]2O3)c1,.,.,-,.,.,.
Cc1ccccc1C(=O)Nc1nnc(-c2ccco2)o1,-,-,62,-,-,-
O=c1[nH]c(N2CCOCC2)cc2ccccc12,-,-,41,-,56,-
CC(=O)Nc1ccc(S(=O)(=O)Nc2ccccn2)cc1,-,-,-,-,-,.
COc1cc(CNC2CCCC2)c(Br)cc1OC1CCCC1,-,-,-,.,-,.
CC1CCCC(C)N1C(=O)COC(=O)c1ccc([N+](=O)[O-])o1 (configuration not stated),-,-,30,-,-,-
O=C(C[C@@H]1CC[C@H](NC(=O)C2CC2)[C@H](CO)O1)NC1CCC1,.,.,-,.,.,.
Cc1nn2c(nc1=O)NNC2(C)C(C)(C)C (configuration not stated),-,-,64,-,-,-
CCN(CC(=O)NCc1cccs1)CC(=O)Nc1ccc(C(N)=O)cc1,-,-,-,-,-,.
O=C(NCCCCO)c1cc(-c2ccccc2)on1,.,.,.,.,.,-
O=C(C[C@@H]1CC[C@@H]2[C@H](COC[C@@H](O)CN2CCC(F)(F)F)O1)NCC1CC1,.,.,-,.,.,.
CO[C@@H]1CN(C)C(=O)c2cc(NC(=O)c3ccc(F)cc3)ccc2OC[C@@H](C)N(C(C)=O)C[C@H]1C,.,.,-,.,.,.
COCCNC(=O)C[C@H]1CC[C@@H]2[C@H](COc3ccc(NC(C)=O)cc3C(=O)N2C)O1,.,.,-,.,.,.
O=C(c1cc(-c2ccccc2)on1)N1CCc2cccnc21,.,.,.,.,.,-
COc1ccc(NC(=O)Nc2ccc3c(c2)CC(=O)N([C@H](C)CO)C[C@H](C)[C@@H](CN(C)Cc2ccc(Oc4ccccc4)cc2)O3)cc1,.,.,55,.,.,19µM
O=C(COC(=O)c1cccc(S(=O)(=O)NCc2ccccc2)c1)NC1CC1,-,-,-,-,-,.
Cc1cccc(C(=O)Nc2nnc(-c3ccncc3)o2)c1,-,-,62,-,-,-
C=CCOc1ccc2nc(NC(=O)OC)[nH]c2c1,-,?,-,-,-,.
C#CCOCCOCCOCCNc1nc(N2CCN(C(=O)[C@H](CCC(=O)O)n3cc([C@@H](N)CCCCN)nn3)CC2)nc(N2CCN(C(=O)[C@H](CCC(=O)O)n3cc([C@@H](N)CCCCN)nn3)CC2)n1,-,-,-,-,-,.
C[C@@H]1CCCCO[C@H](CN(C)C(=O)NC2CCCCC2)[C@@H](C)CN([C@@H](C)CO)C(=O)c2cc(NC(=O)Nc3ccc(C(F)(F)F)cc3)ccc2O1,.,.,-,.,.,.
COc1cccc(CN(C)C(=O)c2cccc(S(=O)(=O)N3CCN(c4ccccc4)CC3)c2)c1OC,-,-,-,-,-,.
COc1ccccc1NC(=O)c1ccc(NC(=O)c2ccco2)cc1,-,-,-,-,-,.
N#Cc1cc(Cl)c(N2CCOCC2)cc1C#N,-,-,-,-,-,.
C[C@@H]1CN([C@H](C)CO)C(=O)c2cc(NC(=O)Nc3cccc4ccccc34)ccc2O[C@H]1CN(C)C,.,.,-,.,.,.
SMILES,aDG glyco act,Glyco luc inh,ARNT-TACC3 inh,Vif inh,Cardio protect,AlphaScreen ctr
COCCn1cnc2c(c1=O)c1nc3ccccc3nc1n2/N=C/c1ccco1,-,-,-,-,-,.
CNC(=O)C[C@H]1CC[C@H]2[C@@H](COC[C@H](O)CN2S(=O)(=O)c2cccc(Cl)c2)O1,.,.,-,.,.,.
C[C@@H]1CN([C@H](C)CO)C(=O)c2cc(NC(=O)Nc3ccc(C(F)(F)F)cc3)ccc2O[C@@H](C)CCCCO[C@@H]1CN(C)Cc1ccc2c(c1)OCO2,.,.,56,.,.,26µM
O=C(N[C@@H]1CC[C@H](CCn2cc(-c3ccccn3)nn2)O[C@H]1CO)c1ccc(F)cc1,.,.,43,.,.,43µM
C[C@@H]1CCCCO[C@H](CN(C)Cc2ccc(C(F)(F)F)cc2)[C@H](C)CN([C@@H](C)CO)C(=O)c2cc(NC(=O)c3ccccc3)ccc2O1,.,.,-,.,.,.
C/C(=N\NC(=O)C(c1ccccc1)c1ccccc1)c1ccc(O)cc1,-,-,60,-,-,-
C[C@H](CO)N1C[C@H](C)[C@@H](CN(C)S(=O)(=O)c2cn(C)cn2)Oc2ccc(NS(=O)(=O)c3cn(C)cn3)cc2CC1=O,.,.,-,.,.,.
C[C@H](CO)N1C[C@H](C)[C@H](CN(C)C(=O)Nc2ccc(F)cc2)OCCCC[C@H](C)Oc2ccc(NS(=O)(=O)c3ccc(Cl)cc3)cc2C1=O,.,.,-,.,.,.
COc1ccc2cc1Oc1ccc(cc1)C[C@H]1c3cc(c(OC)cc3CCN1C)Oc1c(OC)c(OC)cc3c1[C@@H](C2)N(C)CC3,-,-,30,-,-,-
C[C@@H]1CN([C@H](C)CO)S(=O)(=O)c2ccc(C3=CCCC3)cc2O[C@H]1CN(C)Cc1ccccn1,.,.,17,.,.,51µM
O=C(NCc1ccccn1)Nc1cc(Cl)ccc1Cl,-,-,-,-,-,.
O=C(NCCCn1ccnc1)C(=O)NCC(c1ccco1)N1CCN(c2ccc(F)cc2)CC1 (configuration not stated),-,-,59,-,-,-
COc1ccc(C(=O)NC2CCCCC2)cc1OC1CCN(C(C)C)CC1,-,-,-,-,-,.
C[C@H]1CN([C@@H](C)CO)S(=O)(=O)c2ccc(C3=CCCC3)cc2O[C@@H]1CN(C)Cc1ccccn1,.,.,-,.,.,.
CCC(=O)N(C)C[C@@H]1Oc2cc(-c3cccnc3)ccc2S(=O)(=O)N([C@@H](C)CO)C[C@H]1C,.,.,-,.,.,.
O=C(Nc1ccc2nc(-c3ccccn3)[nH]c2c1)C1CCCCC1,-,-,59,-,-,-
C#CCOCCOCCOCCNc1nc(N2CCN(C(=O)C([C@@H](C)O)n3cc([C@@H](N)CCCCN)nn3)CC2)nc(N2CCN(C(=O)C([C@@H](C)O)n3cc([C@@H](N)CCCCN)nn3)CC2)n1 (some centres not stated),-,-,60,-,-,-
S=c1[nH]nc(-c2cc3c(s2)-c2ccccc2CC3)o1,-,-,70,-,-,-
O=C(O)COc1ccccc1/C=N/NC(=O)c1cccc(S(=O)(=O)Nc2cccc(Cl)c2)c1,-,-,52,-,-,71µM
COc1ccc(NC(=O)N(C)C[C@H]2OCc3ccccc3-c3c(n(C)c4ccccc34)C(=O)N([C@@H](C)CO)C[C@@H]2C)c(OC)c1,.,.,-,.,.,.
O=c1cc(-c2ccc(O)cc2)oc2c(O)c(O)c(O)c(O)c12,-,-,53,?,-,-
